# Test results published in the OligoGym collection.
# Molecular target: OSR1
# Assay: pooled miR-30 sensor sort-seq; sequence = guide strand
# Details: shRNA
# Note: reference of the scale not given here.
row,Sequence,sensor-assay potency score (higher = more potent)
1,TTGTAGGACTTGGTGAAGTGGC,-0.656
2,ATATCTGTGGTCTCGCAGGTGG,-0.964
3,TTTGGAGTGAATATATCTGTGG,-0.758

# Molecular target: OTOL1
# Assay: as above
# Details: shRNA
row,Sequence,sensor-assay potency score (higher = more potent)
1,TTCTCTGGACTTGAACTGCTTC,-0.336
2,TTCCATTCCACTGTCTCCTTTG,-0.205
3,TAGGAAAAAACATATGTCCCAG,-0.389
4,TTGTCCTTTCACTCCTCCCAAA,-1.46
5,TTTCTCTGGACTTGAACTGCTT,-0.0808
6,TGAACTGCTTCTTATTCTGGGC,-0.752
7,TTGCTATTGTGTTCATACCAGC,-1.39
8,TTTGGTAATTGGTTCTGCCATT,-0.925
9,TAGAGCAGTTAAACTTCCCAGT,-0.7
10,TCTTTTGACACCTCAAGCCAGA,-0.531
11,TTGGTCATTATAGAGAATCTTT,-0.546
12,TTGAACTGCTTCTTATTCTGGG,0.431
